Source: PubChem BioAssay (EPA / NIEHS)
Some structures have more than one record in an assay (separate samples or runs), and their calls can disagree. Calls of active or inactive are those of the source. Rule for the calls: active = hit-call score of the fitted dose curve at least 0.9, where 1 is the maximum; inactive = score below 0.9.

Biological target: X-box-binding protein 1 (Homo sapiens) (UniProt P17861)
Experiment: ATG_Xbp1_CIS: Attagene CIS-FACTORIAL HepG2 Assay for human X-box Binding Protein 1 (XBP1) (AID 2282972)
Conditions: HepG2 XBP1 cis-element reporter, Attagene multiplex; actives raise or lower the signal
Procedure: ATG_CIS is a cell-based, multiplexed-readout assay that uses HepG2, a human liver cell line, with measurements taken at 24 hours after chemical dosing in a 24-well plate.ATG_Xbp1_CIS is one of 52 assay component(s) measured or calculated from the ATG_CIS assay. It is designed to make measurements of mRNA induction, a form of inducible reporter, as detected with fluorescence intensity signals by Reverse transcription polymerase chain reaction (RT-PCR) and Capillary electrophoresis technology.Data from the assay component ATG_Xbp1_CIS was analyzed into 1 assay endpoint. This assay endpoint, ATG_Xbp1_CIS, was analyzed with bidirectional fitting relative to DMSO as the negative control and baseline of activity. Using a type of inducible reporter, measures of mRNA for gain or loss-of-signal activity can be used to understand the reporter gene at the transcription factor-level as they relate to the gene XBP1. Furthermore, this assay endpoint can be referred to as a primary readout, because this assay has produced multiple assay endpoints where this one serves a reporter gene function. To generalize the intended target to other relatable targets, this assay endpoint is annotated to the dna binding intended target family, where the subfamily is basic leucine zipper.
Human liver HepG2 cells are transiently transfected with multiple reporter transcription units (MRTUs) in 6-well plates using FuGene 6 reagent (Roche; 3 ml FuGene/1 mg DNA). The MRTU constructs are regulated by a cis-regulating element (promoter). […] A major difference between the CIS and TRANS system is that in CIS activities of endogenous TFs are measured, whereas the TRANS assay evaluates changes in activities of exogenous, chimeric NR-Gal4 proteins. […] At the end of 24 hour incubation, total RNA was isolated using TriZol reagent (Invitrogen). The isolated RNA is then reverse-transcribed using oligo(dT) primer and Mo-MLV reverse transcriptase (Invitrogen) with DNAse I (Ambion) treatment for 30 min. The one-tenth of the produced cDNA was amplified by PCR using Taq DNA polymerase (Invitrogen) and two reporter sequence-specific primers. The PCR products were fluorescently labeled by primer extension with 6-arboxyfluorescein (6-FAM) 5'-labeled reporter sequence-specific primer (2 min at 95 C, 20 s at 68 C and 10 min at 72 C) and these products were digested with 5U of HpaI (New England Biolabs) for 2h at 37 C. The fragments were purified using Qiaquick PCR columns (Qiagen), analyzed on an ABI 3130xL genetic analyzer (Applied Biosystems) with peak positions identified by using a set of X-rhodamine (ROX)-labeled MapMarker1000 molecular weight standards (BioVentures). The raw capillary electrophoresis data was processed using Attagraph software (Attagene).

Chain of X-box-binding protein 1 (Homo sapiens) (P17861 whole entry, looked up): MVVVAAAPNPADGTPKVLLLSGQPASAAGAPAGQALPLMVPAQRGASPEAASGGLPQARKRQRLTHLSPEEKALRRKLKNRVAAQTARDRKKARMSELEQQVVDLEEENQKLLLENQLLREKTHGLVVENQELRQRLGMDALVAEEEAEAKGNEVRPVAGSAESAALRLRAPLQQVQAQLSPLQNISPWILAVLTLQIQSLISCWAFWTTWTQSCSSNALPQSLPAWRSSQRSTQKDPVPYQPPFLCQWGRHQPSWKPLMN

Question: Which outcome does the source give for `CCNc1nc(NCC)nc(SC)n1` here?
Answer: Its outcome is “inactive”.

Question: Which outcome does the source give for `O=C(NC(=O)c1c(F)cccc1F)Nc1cc(Cl)c(F)c(Cl)c1F` here?
Answer: Its outcome is “inactive”.

Question: How did the outcome turn out when `Nc1ccc(Br)cc1` was run?
Answer: Its outcome is “inactive”.

Question: How did the outcome turn out when `CCCSP(=S)(OCC)Oc1ccc(SC)cc1` (stereo not given) was run?
Answer: Its outcome is “inactive”.

Question: For `CC(C)=CC1C(C(=O)OCc2cccc(Oc3ccccc3)c2)C1(C)C` (stereo not given), which outcome is on record?
Answer: The outcome was “inactive”.

Question: How did the AC50 turn out when `C[C@@H]1O[C@@H](O[C@H]2C[C@@H](O)[C@]3(CO)[C@H]4[C@H](O)C[C@]5(C)[C@@H](C6=CC(=O)OC6)CC[C@]5(O)[C@@H]4CC[C@]3(O)C2)[C@H](O)[C@H](O)[C@H]1O` was run?
Answer: The AC50 was 0.628 µM (active).

Question: `CN(CCCC(O)c1cccnc1)N=O` (stereo not given) was tested. Which outcome did it give?
Answer: The outcome was “inactive”.

Question: `CCOC(=O)Cc1ccccc1` was tested. Which outcome did it give?
Answer: The outcome was “inactive”.

Question: Which outcome does the source give for `Clc1cccc(Cl)c1Cl` here?
Answer: Its outcome is “inactive”.

Question: For `Nc1nc(=S)[nH][nH]1`, which outcome is on record?
Answer: The outcome was “inactive”.

Question: With `Cc1cc(-c2cc(C)c(N)c(C)c2)cc(C)c1N` as the compound, how does the outcome read?
Answer: The outcome was “inactive”.

Question: Which outcome does the source give for `COC(=O)c1cc(Oc2ccc(Cl)cc2Cl)ccc1[N+](=O)[O-]` here?
Answer: The outcome was “inactive”.

Question: `CCOC(=O)c1ccccc1S(=O)(=O)NC(=O)Nc1nc(Cl)cc(OC)n1` was tested. Which outcome did it give?
Answer: Its outcome is “inactive”.

Question: `ClCCN1CCOCC1` was tested. Which outcome did it give?
Answer: The outcome was “inactive”.

Question: For `CC(C)CP(=S)(S)CC(C)C`, which outcome is on record?
Answer: The outcome was “inactive”.

Question: For `CCOP(=O)(OCC)SCCSCC`, which outcome is on record?
Answer: The outcome was “inactive”.

Question: For `FC(F)OCC(F)(F)C(F)(F)F`, which outcome is on record?
Answer: Its outcome is “inactive”.

Question: With `O=C1C=CC(=O)c2ccccc21` as the compound, how does the outcome read?
Answer: Its outcome is “inactive”.

Question: `CCN(CC)C(=O)C(Cl)=C(C)OP(=O)(OC)OC` was tested. Which outcome did it give?
Answer: Its outcome is “inactive”.

Question: With `O=c1oc2ccccc2c(O)c1C(CC(O)c1ccc(-c2ccc(Br)cc2)cc1)c1ccccc1` (stereo not given) as the compound, how does the outcome read?
Answer: The outcome was “inactive”.

Question: And the AC50?
Answer: Its AC50 is 41.7 µM (active).

Question: How did the outcome turn out when `CCOC(=O)C(SP(=S)(OC)OC)c1ccccc1` (stereo not given) was run?
Answer: Its outcome is “inactive”.

Question: For `CCOC(=O)CC(=O)CCl`, which AC50 is on record?
Answer: Its AC50 is 23.6 µM (active).

Question: For `CC(C)[N+](=O)[O-]`, which outcome is on record?
Answer: The outcome was “inactive”.

Question: With `CCOc1ccc(N)cc1` as the compound, how does the outcome read?
Answer: The outcome was “inactive”.

Question: Which outcome does the source give for `Oc1ccc(Cc2ccc(O)cc2)cc1` here?
Answer: Its outcome is “inactive”.

Question: For `C=CC(=O)[O][Sn]([CH2]CCC)([CH2]CCC)[CH2]CCC`, which AC50 is on record?
Answer: The AC50 was 0.412 µM (active).

Question: With `C=CC(Cl)CCl` (stereo not given) as the compound, how does the outcome read?
Answer: Its outcome is “inactive”.

Question: How did the AC50 turn out when `CCCCN(CCCC)C(=S)S` was run?
Answer: The AC50 was 70.5 µM (active).

Question: Which AC50 does the source give for `Oc1cc(Cl)c(Cl)cc1Cl` here?
Answer: The AC50 was 59 µM (active).

Question: For `CCCSP(=S)(OCC)Oc1ccc(Cl)cc1Cl` (stereo not given), which outcome is on record?
Answer: Its outcome is “inactive”.

Question: Which outcome does the source give for `O=C(NC(=O)c1c(F)cccc1F)Nc1ccc(Cl)cc1` here?
Answer: Its outcome is “inactive”.

Question: For `N#CCCC(Br)(C#N)CBr` (stereo not given), which AC50 is on record?
Answer: Its AC50 is 57.9 µM (active).

Question: How did the AC50 turn out when `CC(C)(C)c1cc([N+](=O)[O-])cc(C(C)(C)C)c1O` was run?
Answer: Its AC50 is 4.78 µM (active).

Question: For `Nc1ccc(-c2ccccc2)cc1`, which outcome is on record?
Answer: The outcome was “inactive”.

Question: For `O=[N+]([O-])c1ccc(Cl)c([N+](=O)[O-])c1`, which outcome is on record?
Answer: The outcome was “inactive”.

Question: `CCCCCCCCCCCCCl` was tested. Which outcome did it give?
Answer: The outcome was “inactive”.

Question: How did the outcome turn out when `CCCCCCCCCCBr` was run?
Answer: The outcome was “inactive”.

Question: How did the outcome turn out when `Clc1ccc(C(Cl)(Cl)Cl)cn1` was run?
Answer: The outcome was “inactive”.

Question: For `[F][Sn]([c]1ccccc1)([c]1ccccc1)[c]1ccccc1`, which AC50 is on record?
Answer: Its AC50 is 0.326 µM (active).
